Source: PubChem BioAssay AID504374 (National Center for Advancing Translational Sciences (NCATS), 2011)
Where “and” joins values, the source holds several entries; their conditions need not be identical. Identical values can stand only once. The campaign covered roughly 1,500 compounds. About 100 (6.7%) were called active. About 7% were inconclusive and are not listed. The call rests on the fitted dose curve; in most records, active means well fitted inhibition curve with a large enough effect; inconclusive means small, poorly fitted or top-dose-only effect, or effect the other way; inactive means flat fitted curve, though single readings scatter. This excerpt belongs to a sample that is enriched for actives.

These molecules were tested against Runt-related transcription factor 1 (Homo sapiens) + Core-binding factor subunit beta (Homo sapiens) (UniProt Q01196+Q13951) (assay: qHTS Assay for Compounds Blocking the Interaction Between CBF-beta and RUNX1 for the Treatment of Acute Myeloid Leukemia: Hit Validation). Details: AlphaScreen CBFb-His/RUNX1-biotin binding; series mostly up to 59.8 µM; activity, negative = inhibition: at the top concentration.
Method in brief: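 Compounds were added to a premixed CBF-beta-His/RUNX1-biotin complex (30 nM each, 20 min) for 15 min. Nickel and streptavidin AlphaScreen beads followed for 90 min at room temperature, with emission at 440 nm […].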
Further: nearly all actives have a fitted effect of over 60% in size.
On the % scale 0 is the no-effect control and ±100 the full control effect; potency means the concentration at half of the fitted maximal effect.

Sequence of Runt-related transcription factor 1 (Homo sapiens) + Core-binding factor subunit beta (Homo sapiens) (Q01196 whole entry, looked up): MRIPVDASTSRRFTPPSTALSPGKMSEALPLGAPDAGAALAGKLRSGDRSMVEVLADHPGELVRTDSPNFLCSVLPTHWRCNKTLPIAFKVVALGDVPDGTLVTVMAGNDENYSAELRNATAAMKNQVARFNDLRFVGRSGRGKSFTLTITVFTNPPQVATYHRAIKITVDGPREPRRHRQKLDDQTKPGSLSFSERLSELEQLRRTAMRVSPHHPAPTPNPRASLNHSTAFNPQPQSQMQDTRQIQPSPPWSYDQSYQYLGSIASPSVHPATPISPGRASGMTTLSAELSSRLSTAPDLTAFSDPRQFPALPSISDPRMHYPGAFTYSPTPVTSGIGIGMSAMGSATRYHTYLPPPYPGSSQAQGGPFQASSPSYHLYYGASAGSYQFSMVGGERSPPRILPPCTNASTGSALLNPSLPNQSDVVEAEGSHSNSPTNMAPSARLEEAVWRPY
Sequence of Runt-related transcription factor 1 (Homo sapiens) + Core-binding factor subunit beta (Homo sapiens) (Q13951 whole entry, looked up): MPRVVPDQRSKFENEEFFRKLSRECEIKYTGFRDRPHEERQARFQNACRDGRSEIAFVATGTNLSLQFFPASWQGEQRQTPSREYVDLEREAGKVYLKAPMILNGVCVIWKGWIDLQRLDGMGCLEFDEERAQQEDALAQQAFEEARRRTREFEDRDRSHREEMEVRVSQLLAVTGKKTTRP

Structure (SMILES)	activity, negative = inhibition	Potency
O=c1c(O)cccc2cc(O)c(O)c(O)c12	–	447 nM (active) and 631 nM (active)
S=C(N/N=C/c1cccc2ccccc12)Nc1cccc(Cl)c1	-12.9% (inactive)	–
COCc1cc(O)c(O)c(O)c1-c1c(COC)cc(O)c(O)c1O	–	0.631 µM (active)
Cc1ccc(S(=O)(=O)NC(=O)Nc2ccc(OC(F)F)cc2)cc1	-0.722% (inactive)	–
CCCCc1cc(=O)oc2c(C)c(OCc3nn[nH]n3)ccc12	-4.17% (inactive)	–
COc1cccc(NC(=O)C(=O)NCCc2ccc(F)cc2)c1	5.31% (inactive)	–
O=C1OCC2OC(O)C(O)C(O)C2OC(=O)c2cc(O)c(O)c(O)c2-c2c(O)c(O)c3oc(=O)c4c(c(O)c(O)c5oc(=O)c2c3c54)-c2c1cc(O)c(O)c2O (stereo unspecified)	–	0.224 µM (active)
O=P(O)(O)c1cc(-c2ccccc2)oc1-c1ccccc1	0.0456% (inactive)	–
Nc1ccc2nc3c(=O)[nH]c(=S)[nH]c3nc2c1	–	2.51 µM (active)
Cc1ccc2[nH]cc(CCNC(=O)/C=C/c3ccco3)c2c1	-14.3% (inactive)	–
CC1=[N+](C)N(c2ccccc2)C(=O)C1N=C/C=C/c1ccccc1 (stereo unspecified)	7.59% (inactive)	–
COC(=O)CC1C(=O)NC(C)=C1C(=O)OC (stereo unspecified)	-12.4% (inactive)	–
CCOC(=O)Cc1csc(NC(=O)Nc2cccc(OC)c2)n1	6.65% (inactive)	–
Brc1ccc(C2Nc3cccc4cccc(c34)N2)o1	–	14.1 µM (active)
CC(C)(C)OC(=O)N1CCC[C@H]1c1nnc(SCc2ccccc2)o1	-4.21% (inactive)	–
Nc1ccc(C(=O)C(=O)c2ccc(N)cc2)cc1	4.27% (inactive)	–
Nc1nc(-c2ccccc2)c(N=Nc2ccccc2Cl)s1	–	4.34 µM (active)
COc1cccc(C2Oc3ccccc3C3CC(c4cccs4)=NN32)c1 (stereo unspecified)	4.22% (inactive)	–
O=C(O)c1cccnc1C(=O)O	–	14.1 µM (active)
Cc1cccc(-c2n[nH]c(=S)n2/N=C/c2ccco2)c1	-6.05% (inactive)	–
O=C(O)C1=CC(=C(c2ccc(O)c(C(=O)O)c2)c2ccc(O)c(C(=O)O)c2)C=CC1=O	–	1.78 µM (active)
Nc1nc(-c2ccccc2)c(N=Nc2cccc3ccccc23)s1	–	1.94 µM (active)
N#CC(C#N)=Cc1ccc(OC(=O)c2ccccn2)cc1	–	6.12 µM (active)
CCOC(=O)N1CCC(NS(=O)(=O)c2ccc(C)c(Cl)c2)CC1	-2.28% (inactive)	–
CNC(=O)C(=O)N/N=C/c1cccnc1	26.6% (inactive)	–
COc1ccccc1NC(=O)Nc1sccc1-c1nc2ccccc2s1	-17.1% (inactive)	–

Structure (SMILES)	activity, negative = inhibition	Potency
CCn1c(NC(=O)c2ccccc2F)c(-c2cccs2)c(=O)c2ccccc21	-8% (inactive)	–
CC1=CC(=O)CC(C)(C)C1(O)/C=C/C(C)=C/C(=O)O (stereo unspecified)	-3.77% (inactive)	–
c1cnc2ccc3ncccc3c2c1	-19.2% (inactive)	–
CN(C)c1ccc(N2C(=O)CC(c3ccccc3)CC2=O)cc1	-1.11% (inactive)	–
CC(C)(C)c1ccc(NC(=S)NCc2cccnc2)cc1	-3.62% (inactive)	–
CCOC(=O)C1(C)C=C(Nc2cccc(OC)c2)C(=O)N1c1ccccc1 (stereo unspecified)	-13% (inactive)	–
Cc1onc(-c2c(F)cccc2Cl)c1C(=O)N=C(N)N1CC(C)OC(C)C1 (stereo unspecified)	-0.719% (inactive)	–
COc1cc(/C=N/n2c(-c3ccccc3)n[nH]c2=S)cc(OC)c1O	-4.33% (inactive)	–
CC(C)c1nc(C#N)c(NN)o1	-5.01% (inactive)	–
CC1CC(=O)Nc2ccccc2N1S(=O)(=O)c1ccc(Cl)cc1 (stereo unspecified)	-2.41% (inactive)	–
CCOC(=O)C1CCCN(C(=O)Nc2c(-c3ccccc3)noc2C)C1 (stereo unspecified)	0.758% (inactive)	–
Cc1cccc(NC(=S)N(CCN(C)C)C(C)c2ccccn2)c1 (stereo unspecified)	–	6.87 µM (active)
Cc1ccccc1NC(=S)Nc1ccccn1	1.57% (inactive)	–
CC(=O)c1cnn(-c2ccc(Cl)c(Cl)c2Cl)c1C	-3.5% (inactive)	–
COc1ccc(C(=O)/C=C/Nc2cc(C)ccn2)cc1	-3.04% (inactive)	–
Cc1cc(N2CCOCC2)n2ncc(-c3ccc(Cl)cc3)c2n1	-1.58% (inactive)	–
O=C1CC(Sc2ccc(Cl)cc2)C(=O)N1c1ccc2c(c1)OCCO2 (stereo unspecified)	-12% (inactive)	–
COc1ccccc1NC(=O)OCC#CCOC(=O)Nc1ccccc1OC	9.79% (inactive)	–
Cc1cccc(C)c1NC(=S)N1CCOCC1	0.441% (inactive)	–
CC/C(=C(\c1ccccc1)c1ccc(OCCN(C)C)cc1)c1ccccc1	–	24.4 µM (active)
COCc1cc(=O)n2[nH]c(-c3ccco3)cc2n1	-12.9% (inactive)	–
COc1ccc(-n2c(=S)[nH]c(=O)c3cccnc32)cc1	-1.85% (inactive)	–
COc1ccc(Oc2ccc(-c3ccn[nH]3)cc2)cc1	-8.28% (inactive)	–
Clc1ccc(Nc2ccc(Cl)nn2)cc1	2.4% (inactive)	–
Cn1cnc(S(=O)(=O)Nc2ccc(OC(F)F)cc2)c1	1.32% (inactive)	–
Cc1ccc(N2CC(c3nc4ccccc4n3C)CC2=O)cc1 (stereo unspecified)	0.961% (inactive)	–

Structure (SMILES)	activity, negative = inhibition	Potency
Cc1ccc(C)c(C(=O)CCC(=O)O)c1	-2.23% (inactive)	–
COc1ccc2[nH]c(=O)c(CN(C(=O)c3cccnc3)c3ccc(C)cc3C)cc2c1	-3.33% (inactive)	–
COc1ccc(/C(C)=N/NC(=O)CNC(=O)Cc2ccccc2)c(OC)c1	-10.6% (inactive)	–
O=C1CSC(=S)N1/N=C/c1ccc(O)c(O)c1O	–	0.562 µM (active)
O=C(O)c1ccc(/C=N\Nc2ccc(S(=O)(=O)N3CCOCC3)cc2[N+](=O)[O-])cc1	-6.64% (inactive)	–
CC1=NNC(=O)C1Cc1ccc(F)cc1 (stereo unspecified)	-5.63% (inactive)	–
Nc1nc(CCl)nc(Nc2ccc3ccccc3c2)n1	3.21% (inactive)	–
Fc1ccc(-c2cc(-c3cccs3)cc(-c3ccccc3)n2)cc1	-3.64% (inactive)	–
CN(CC(O)CN1CCOCC1)S(=O)(=O)O (stereo unspecified)	3.07% (inactive)	–
O=C(N/N=C/c1ccncc1)c1cnccn1	-5.76% (inactive)	–
CC(C)(C)OC(=O)N[C@@H](Cc1ccccc1)c1nnc(SCC(N)=O)o1	-5.88% (inactive)	–
COc1ccc(Oc2nc(-c3ccccn3)ncc2OC)cc1	–	12.6 µM (active)
Cc1ccncc1C(N)=O	-0.629% (inactive)	–
Cc1onc(-c2c(Cl)cccc2Cl)c1NC(=O)NC1CCSC1 (stereo unspecified)	-3.96% (inactive)	–
S=c1[nH]c2cc3ccccc3cc2[nH]1	10.7% (inactive)	–
C=CCn1c(=O)c2ccccc2n2nnc(C(=O)OCC)c12	1.03% (inactive)	–
CC(C)CC(=O)NC(=S)Nc1ccccc1N1CCCC1	-17.3% (inactive)	–
OCc1ncc(-c2ccccc2)s1	0.332% (inactive)	–
O=C(O)c1cc(O)c2c(c1)[C@H]([C@H]1c3cc(C(=O)O)cc(O)c3C(=O)c3c(O[C@@H]4OC(CO)C(O)C(O)C4O)cccc31)c1cccc(O[C@@H]3OC(CO)C(O)C(O)C3O)c1C2=O (stereo partly specified)	–	0.562 µM (active)
CC(C)(C)c1csc(Sc2ccc([N+](=O)[O-])cn2)n1	3% (inactive)	–
Oc1cccc(O)c1O	–	3.97 µM (active)
O=C(NNC(=S)NC1CC2C=CC1C2)c1ccncc1 (stereo unspecified)	8.75% (inactive)	–
CC(=O)c1c(C)nc(Nc2nc3ccccc3s2)nc1C	10.6% (inactive)	–
NC(=O)c1cccnc1Oc1ccc(Cl)cc1	-13% (inactive)	–
